Assay results: PubChem BioAssay AID1159580 (chemical genetic matrix, 2015)
Values joined by “and” are separate entries in the source; they are usually repeats but may differ in a detail not shown here. Equal values may be shown once. In all, about 5,500 compounds went through this assay and about 2,000 (36%) were called active. Another 18% or so got no clear call; they are omitted. No stated cut-off is given here; in the data, active means normalized growth mostly below about 0.91 (no sharp cut-off); inconclusive means no clear call, values can overlap the other calls; inactive means mostly above about 0.92. Some of the results follow.

Assay: chemical genetic growth profiling, strain panel (AID 1159580);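 further: tested at 20 µM; growth read once vehicle control cultures reached saturation at 30 °C; 1 = growth at the plate median or of vehicle wells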
Conditions: S. cerevisiae deletion strains, growth OD

Measured: normalized growth

COC1(C)CCC2OC2(C)CCC2C1CC2(C)C (centres undefined)
inactive: locus YAL013W, strain DEP1, stronger effect = lower value 1 | locus YAL021C, strain ccr4, stronger effect = lower value 1 | locus YAL026C, strain drs2, stronger effect = lower value 1.03 | locus YAL030W, strain snc1, stronger effect = lower value 1.01 | locus YBL061C, strain skt5, stronger effect = lower value 1.01 | locus YBR009C, strain hhf1, stronger effect = lower value 0.991 | locus YBR021W, strain FUR4, stronger effect = lower value 1.02 | locus YBR023C, strain chs3, stronger effect = lower value 1 | locus YBR171W, strain sec66, stronger effect = lower value 1.02 | locus YBR229C, strain ROT2, stronger effect = lower value 1.01 | locus YBR231C, strain swc5, stronger effect = lower value 1.02 | locus YBR279W, strain paf1, stronger effect = lower value 0.998 | locus YCL011C, strain gbp2, stronger effect = lower value 1.01 | locus YCL016C, strain dcc1, stronger effect = lower value 1 | locus YCL029C, strain bik1, stronger effect = lower value 0.998 | locus YCL061C, strain MRC1, stronger effect = lower value 1 | locus YCL069W, strain vba3, stronger effect = lower value 1.02 | locus YCR088W, strain abp1, stronger effect = lower value 1.01 | locus YDL005C, strain med2, stronger effect = lower value 1.01 | locus YDL035C, strain GPR1, stronger effect = lower value 1.01 | locus YDL040C, strain nat1, stronger effect = lower value 1.01 | locus YDL074C, strain BRE1, stronger effect = lower value 1.01 | locus YDL101C, strain DUN1, stronger effect = lower value 1.02 | locus YDL134C, strain PPH21, stronger effect = lower value 1.04 | locus YDL185W, strain tfp1, stronger effect = lower value 1.01 | locus YDL192W, strain arf1, stronger effect = lower value 0.99 | locus YDR001C, strain nth1, stronger effect = lower value 1.01 | locus YDR069C, strain doa4, stronger effect = lower value 1.01 | locus YDR101C, strain arx1, stronger effect = lower value 0.993 | locus YDR137W, strain rgp1, stronger effect = lower value 1 | locus YDR150W, strain NUM1, stronger effect = lower value 0.98 | locus YDR159W, strain sac3, stronger effect = lower value 0.997 | locus YDR162C, strain NBP2, stronger effect = lower value 0.995 | locus YDR195W, strain ref2 1.02 | locus YDR297W, strain sur2, stronger effect = lower value 0.997 | locus YDR318W, strain mcm21, stronger effect = lower value 1.01 | locus YDR334W, strain swr1, stronger effect = lower value 1.02 | locus YDR335W, strain msn5, stronger effect = lower value 1.02 | locus YDR388W, stronger effect = lower value 1.01 | locus YDR392W, strain spt3, stronger effect = lower value 0.818 | locus YDR502C, strain sam2, stronger effect = lower value 1.04 | locus YEL003W, strain gim4, stronger effect = lower value 1.01 | locus YEL037C, strain rad23, stronger effect = lower value 1.01 | locus YEL061C, strain CIN8 (second series), stronger effect = lower value 1.02 | locus YER015W, strain faa2, stronger effect = lower value 1 | locus YER016W, strain bim1, stronger effect = lower value 1.01 | locus YER110C, stronger effect = lower value 1.02 | locus YER111C, strain swi4, stronger effect = lower value 1 | locus YER155C, strain BEM2 (second series), stronger effect = lower value 0.995 | locus YER155C, strain BEM2, stronger effect = lower value 0.996 | locus YER167W, strain BCK2, stronger effect = lower value 0.997 | locus YFR010W, strain ubp6, stronger effect = lower value 1.03 | locus YGL078C, strain dbp3, stronger effect = lower value 1.05 | locus YGL086W, strain mad1, stronger effect = lower value 1 | locus YGL167C, strain pmr1, stronger effect = lower value 1.01 | locus YGL173C, strain kem1, stronger effect = lower value 1.01 | locus YGL227W, strain vid30, stronger effect = lower value 1.01 | locus YGL240W, strain doc1, stronger effect = lower value 1 | locus YGL248W, strain PDE1, stronger effect = lower value 1.05 | locus YGL253W, strain hxk2, stronger effect = lower value 1.01 | locus YGR078C, strain PAC10, stronger effect = lower value 1.05 | locus YGR135W, strain pre9, stronger effect = lower value 1.06 | locus YGR252W, strain gcn5, stronger effect = lower value 1.03 | locus YHR013C, strain ard1, stronger effect = lower value 1.03 | locus YHR027C, strain rpn1, stronger effect = lower value 1.02 | locus YHR030C, strain SLT2, stronger effect = lower value 1.01 | locus YHR079C, strain IRE1 (second series), stronger effect = lower value 1 | locus YHR079C, strain IRE1, stronger effect = lower value 1.04 | locus YHR094C, strain hxt1, stronger effect = lower value 1.01 | locus YHR129C, strain ARP1, stronger effect = lower value 1.01 | locus YHR142W, strain chs7, stronger effect = lower value 1.03 | locus YHR200W, strain rpn10, stronger effect = lower value 1.02 | locus YIL066C, strain RNR3, stronger effect = lower value 1 | locus YIL073C, strain SPO22, stronger effect = lower value 1.06 | locus YIL125W, strain kgd1, stronger effect = lower value 0.981 | locus YIR030C, strain dcg1, stronger effect = lower value 0.999 | locus YJL092W, strain hpr5, stronger effect = lower value 1.01 | locus YJL095W, strain BCK1 (second series), stronger effect = lower value 1.01 | locus YJL095W, strain BCK1, stronger effect = lower value 1.11 and 1.04 | locus YJL115W, strain asf1, stronger effect = lower value 1.01 | locus YJL129C, strain trk1, stronger effect = lower value 1.01 | locus YJL134W, strain LCB3, stronger effect = lower value 1.01 | locus YJL154C, strain vps35, stronger effect = lower value 1.02 | locus YJL164C, strain tpk1, stronger effect = lower value 1.01 | locus YJL166W, strain qcr8, stronger effect = lower value 1.02 | locus YJL168C, strain set2, stronger effect = lower value 0.988 | locus YJL187C, strain SWE1 (second series), stronger effect = lower value 1.05 | locus YJL187C, strain SWE1, stronger effect = lower value 1 | locus YJR043C, strain POL32, stronger effect = lower value 0.99 | locus YJR066W, strain TOR1, stronger effect = lower value 0.962 | locus YKL009W, strain mrt4, stronger effect = lower value 1.04 | locus YKL068W, stronger effect = lower value 1 | locus YKL085W, strain MDH1 (second series), stronger effect = lower value 1 | locus YKL085W, strain MDH1, stronger effect = lower value 1 | locus YKL160W, strain elf1, stronger effect = lower value 1 | locus YKL190W, strain CNB1, stronger effect = lower value 1 | locus YKR001C, strain vps1, stronger effect = lower value 1.02 | locus YKR026C, strain gcn3, stronger effect = lower value 1.01 | locus YKR091W, strain srl3, stronger effect = lower value 1.01 | locus YLL001W, strain dnm1, stronger effect = lower value 0.989 | locus YLL026W, stronger effect = lower value 0.991 | locus YLL041C, strain sdh2, stronger effect = lower value 1.02 | locus YLR027C, strain aat2, stronger effect = lower value 0.993 | locus YLR039C, strain RIC1, stronger effect = lower value 1.06 | locus YLR058C, strain SHM2, stronger effect = lower value 1.03 | locus YLR102C, strain apc9, stronger effect = lower value 0.997 | locus YLR113W, strain HOG1, stronger effect = lower value 1.03 | locus YLR221C, strain rsa3, stronger effect = lower value 1.01 | locus YLR258W, strain gsy2, stronger effect = lower value 1.01 | locus YLR262C, strain YPT6 (second series), stronger effect = lower value 0.979 | locus YLR262C, strain YPT6, stronger effect = lower value 1.07 | locus YLR268W, strain sec22, stronger effect = lower value 0.983 | locus YLR320W, strain mms22, stronger effect = lower value 1 | locus YLR342W, strain FKS1, stronger effect = lower value 1 | locus YLR357W, strain rsc2, stronger effect = lower value 1.02 | locus YLR370C, strain arc18, stronger effect = lower value 1 | locus YLR371W, strain rom2, stronger effect = lower value 1.01 | locus YLR384C, strain iki3, stronger effect = lower value 1 | locus YLR418C, strain cdc73, stronger effect = lower value 1.04 | locus YML016C, strain PPZ1, stronger effect = lower value 1.02 | locus YML032C, strain rad52, stronger effect = lower value 1 | locus YML120C, strain ndi1, stronger effect = lower value 1.01 | locus YML124C, strain tub3, stronger effect = lower value 1 | locus YMR058W, strain fet3, stronger effect = lower value 1.01 | locus YMR078C, strain ctf18, stronger effect = lower value 1.01 | locus YMR125W, strain sto1, stronger effect = lower value 0.997 | locus YMR129W, stronger effect = lower value 1.01 | locus YMR205C, strain PFK2, stronger effect = lower value 0.981 | locus YMR223W, strain ubp8, stronger effect = lower value 1.01 | locus YMR231W, strain pep5, stronger effect = lower value 1 | locus YMR307W, strain GAS1, stronger effect = lower value 1.02 | locus YNL067W, strain RPL9B, stronger effect = lower value 1.04 | locus YNL071W, strain lat1, stronger effect = lower value 1.01 | locus YNL153C, strain GIM3, stronger effect = lower value 1.04 | locus YNL183C, strain NPR1, stronger effect = lower value 0.972 | locus YNL209W, strain ssb2, stronger effect = lower value 1.01 | locus YNL233W, strain BNI4, stronger effect = lower value 1.06 | locus YNL248C, strain rpa49, stronger effect = lower value 1.02 | locus YNL250W, strain rad50, stronger effect = lower value 1.03 | locus YNL271C, strain bni1, stronger effect = lower value 1.01 | locus YNL298W, strain CLA4, stronger effect = lower value 1.02 | locus YNL307C, strain MCK1, stronger effect = lower value 1.01 | locus YNL322C, strain KRE1 (second series), stronger effect = lower value 1.01 | locus YNR049C, strain mso1, stronger effect = lower value 1.01 | locus YNR052C, strain pop2, stronger effect = lower value 1.03 | locus YOL012C, strain htz1 1.84 | locus YOL147C, strain pex11, stronger effect = lower value 1.01 | locus YOR001W, strain rrp6, stronger effect = lower value 1.02 | locus YOR061W, strain CKA2, stronger effect = lower value 1.01 | locus YOR069W, strain VPS5, stronger effect = lower value 1.01 | locus YOR070C, strain gyp1, stronger effect = lower value 1.02 | locus YOR080W, strain dia2, stronger effect = lower value 1 | locus YOR083W, strain WHI5, stronger effect = lower value 0.996 | locus YOR106W, strain vam3, stronger effect = lower value 1.01 | locus YOR136W, strain idh2, stronger effect = lower value 1.01 | locus YOR144C, strain elg1, stronger effect = lower value 0.994 | locus YOR184W, strain ser1, stronger effect = lower value 0.976 | locus YOR231W, strain MKK1, stronger effect = lower value 1.07 | locus YOR265W, strain rbl2, stronger effect = lower value 1.02 | locus YOR270C, strain vph1, stronger effect = lower value 1.15 | locus YOR290C, strain snf2, stronger effect = lower value 1.02 | locus YOR316C, strain cot1, stronger effect = lower value 1.01 | locus YPL051W, strain arl3, stronger effect = lower value 0.976 | locus YPL055C, strain LGE1, stronger effect = lower value 1 | locus YPL078C, strain atp4, stronger effect = lower value 1.01 | locus YPL106C, strain sse1, stronger effect = lower value 1.01 | locus YPL240C, strain hsp82, stronger effect = lower value 1.01 | locus YPL241C, strain CIN2, stronger effect = lower value 0.993 | locus YPL256C, strain CLN2, stronger effect = lower value 1.03 | locus YPR119W, strain clb2, stronger effect = lower value 1 | locus YPR141C, strain kar3, stronger effect = lower value 1.02 | locus YPR163C, strain tif3, stronger effect = lower value 1 | locus YPR167C, strain met16, stronger effect = lower value 1.01 | strain wtn01, stronger effect = lower value 0.986
